Screening results as filed in PubChem BioAssay.
CYP2C19 inh = blocks human cytochrome P450 2C19; P33261; CYP2C19 Supersomes, luciferin-H EGE luminescence, 30 min; inhibition, % at 5 µM; 96,000 compounds, 21% hits; AID 778;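 active = CYP2C19 inhibition above a set limit at 5 µM in the primary screen, cut at about 50% in these data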;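 note: plate controls were negative control wells for no effect and 2.5 mM tranylcypromine positive control for full effect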
CYP2C9 inh = blocks human cytochrome P450 2C9. inhibition, % at 5 µM. CYP2C9 Supersomes, luciferin-H conversion, luminescence. AID 777. P11712. 96,000 compounds, 20% hits;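 active = blocking of liver enzyme CYP2C9 beyond about 50% at 5 µM, limit read from the data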
sEH act = increases human soluble epoxide hydrolase activity | P34913 | purified human sEH enzymatic activity, activator screen | activation, % at 2 µM | 91,000 compounds, 0.04% hits | AID 717; in the data active = activation above about 37%
Target sequence (P34913 whole entry, looked up): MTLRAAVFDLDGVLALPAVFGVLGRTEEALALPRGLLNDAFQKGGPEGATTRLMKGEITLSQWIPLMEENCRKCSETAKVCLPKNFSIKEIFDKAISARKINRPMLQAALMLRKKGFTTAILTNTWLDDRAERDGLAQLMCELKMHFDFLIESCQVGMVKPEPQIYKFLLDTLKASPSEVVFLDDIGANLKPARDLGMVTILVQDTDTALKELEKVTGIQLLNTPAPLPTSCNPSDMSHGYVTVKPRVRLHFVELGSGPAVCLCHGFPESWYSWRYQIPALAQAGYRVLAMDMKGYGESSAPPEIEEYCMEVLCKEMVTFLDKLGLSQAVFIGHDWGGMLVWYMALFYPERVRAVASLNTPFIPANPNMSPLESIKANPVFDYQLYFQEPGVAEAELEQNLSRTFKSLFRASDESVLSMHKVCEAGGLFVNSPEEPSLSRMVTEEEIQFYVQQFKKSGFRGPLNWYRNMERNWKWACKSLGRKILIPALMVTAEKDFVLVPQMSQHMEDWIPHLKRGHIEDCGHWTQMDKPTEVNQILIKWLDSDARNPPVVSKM
CYP2C19 act = increases human CYP2C19 enzyme activity | P33261 | activation factor at 5 µM | 96,000 tested, under 10 active | recombinant CYP2C19, luciferin-H EGE luminescence; stronger effect = higher value; 0 = fully inhibited enzyme, 1 = untreated enzyme;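 active = activation factor of at least 2 at 5 µM in the primary screen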;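 note: 0 = wells with 2.5 mM tranylcypromine and 1 = vehicle-only wells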
sEH inhibitor = soluble epoxide hydrolase (human) inhibition; P34913; recombinant human sEH enzymatic activity assay; inhibition, % at 2 µM; 91,000 compounds, 0.34% hits; AID 707; in the data active = inhibition above about 80%
CYP2C9 act = activators of human CYP2C9. recombinant CYP2C9, luciferin-H conversion, luminescence; stronger effect = higher value; factor 1 = untreated enzyme, 0 = blocked. P11712. 96,000 compounds, 1.4% hits. activation factor at 5 µM;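 active = activation factor of 2 or more for CYP2C9 at a 5 µM dose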;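 note: 0 = sulfaphenazole-blocked wells and 1 = vehicle-only wells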
Starred values were filed as active, the others as inactive; · = not tested or not shown. The list is not random: actives were taken first. Their share in the collection is about 27%.

SMILES | CYP2C19 inh | CYP2C9 inh | sEH act | CYP2C19 act | sEH inhibitor | CYP2C9 act
COc1cccc(-c2nc(Cc3ccc(OC)c(OC)c3)no2)c1 | 58* | 17 | · | 0.4 | · | 0.8
O=C(CSc1nnc(-c2cnccn2)n1Cc1ccco1)c1ccc(Cl)cc1 | 27 | 59* | -3 | 0.7 | 4 | 0.4
Cc1cc(C(=O)CSc2nnc(-c3cccnc3)n2-c2ccccc2F)c(C)n1CC1CCCO1 (stereo unspecified) | 78* | 65* | -13 | 0.2 | 12 | 0.3
Cc1ccc(Nc2nc(-c3ccc(S(=O)(=O)N4CCCC4)cc3)cs2)cc1C | -12 | 54* | 15 | 1.1 | -13 | 0.5
C=CCNC(=O)c1onc(CSc2ccc(Cl)cc2)c1C(=O)O | 24 | 73* | 6 | 0.8 | 0 | 0.3
O=C(NCCC1=CCCCC1)c1ccc2c(=O)n3c(nc2c1)CCCCC3 | 75* | 94* | -78 | 0.3 | 79 | 0.1
N#Cc1cc(-c2ccccc2)nn1-c1ccccc1 | 3 | 36 | 6 | 1 | -3 | 0.6
Cc1nnc(NC(=O)CSc2nnnn2Cc2ccccc2)s1 | -2 | 86* | 6 | 1 | -4 | 0.1
CCNS(=O)(=O)c1ccc(CCC(=O)Nc2cc(Cl)ccc2Oc2ccccc2)cc1 | 64* | 82* | 3 | 0.4 | 0 | 0.2
CN(CC(=O)Nc1ccncc1)S(=O)(=O)c1ccc(Br)cc1 | 100* | 77* | 2 | 0 | 1 | 0.2
CC(=O)c1c(C)oc(C)c1CSCc1ccc(C(=O)O)o1 | 3 | 2 | -2 | 1 | 0 | 1
O=[N+]([O-])c1cnccc1Nc1ccc(F)cc1 | · | · | -14 | · | 10 | ·
CCCCC(=O)Nc1ccc(NC(=O)C2CC2)nc1 | · | · | -9 | · | 7 | ·
COc1ccc(OC)c(S(=O)(=O)N2CCC(C(=O)NCc3ccccc3)CC2)c1 | 25 | -268 | -23 | 0.7 | 22 | 3.7*
O=C(CN1CCC2(CC1)OCCO2)c1c[nH]c2ccccc12 | 81* | 3 | · | 0.2 | · | 1
O=C(OCn1nnc2ccccc2c1=O)c1ccc2ccccc2n1 | -7 | -26 | -13 | 1.1 | 14 | 1.3
CCN(CC)c1ccc(/C=N/n2c(C)cc(C)cc2=O)cc1 | 46 | -40 | 0 | 0.5 | 1 | 1.4
CCOC(=S)N/C(=N\S(=O)(=O)c1ccc(C)cc1)c1ccccc1 | 46 | 91* | 9 | 0.5 | -9 | 0.1
COc1ccc(C(=O)OCC(=O)NCc2ccco2)cc1OC | -4 | -10 | -8 | 1 | 7 | 1.1
COc1ccccc1NC(=O)CSc1nnc(-c2ccco2)n1Cc1ccco1 | 83* | 77* | 0 | 0.2 | 2 | 0.2
COc1ccc(CNC(=O)Nc2cccc3ccccc23)cc1 | 89* | -36 | -64 | 0.1 | 62 | 1.4
O=C(Cn1c(-c2cncs2)nc2ccccc21)NCCc1ccccc1 | 91* | 53* | -6 | 0.1 | 6 | 0.5
O=C(CN(C(=O)CNC(=O)c1ccco1)c1ccc2c(c1)OCO2)NC1CCCCC1 | 73* | 95* | -4 | 0.3 | 4 | 0
COc1ccc(-n2nnc3c(=O)n(Cc4cc(C)ccc4C)cnc32)cc1 | 36 | 72* | 7 | 0.6 | -10 | 0.3
O=C(Nc1cccc(Cl)c1)N1CCN(C/C=C/c2ccccc2)CC1 | 42 | 62* | · | 0.6 | · | 0.4
SMILES | CYP2C19 inh | CYP2C9 inh | sEH act | CYP2C19 act | sEH inhibitor | CYP2C9 act
COC(=O)c1c(N)c(C#N)c2n1CCCCC2 | 76* | 6 | 23 | 0.2 | -25 | 0.9
Nc1c(S(=O)(=O)c2ccccc2)c2nc3ccccc3nc2n1/N=C/c1cccc(O)c1 | 10 | 31 | · | 0.9 | · | 0.7
COC(=O)c1ccc(OCC(O)Cn2nnc3ccccc32)cc1 (stereo unspecified) | 81* | 82* | 7 | 0.2 | -10 | 0.2
Nn1c(SCC(=O)Nc2ccc(S(=O)(=O)N3CCCC3)cc2)nnc1C(F)(F)F | -7 | 12 | 8 | 1.1 | -9 | 0.9
CC(=O)CCc1ccc(OC(=O)c2cccnc2)cc1 | · | · | -3 | · | 6 | ·
O=C(c1cccs1)N(Cc1ccccn1)Cc1ccco1 | 54* | 44 | 1 | 0.5 | 3 | 0.6
CCOC(=O)c1c(C)[nH]c(C(=O)COC(=O)c2oc3ccc(OC)cc3c2C)c1C | 45 | 29 | · | 0.5 | · | 0.7
COc1ccc2c(CC(=O)OCC(=O)Nc3ccc4c(c3)OCO4)coc2c1 | 16 | 38 | · | 0.8 | · | 0.6
CN1C(=O)c2cccc(NC(=O)Cc3ccccc3)c2C1=O | 44 | 58* | -8 | 0.6 | 10 | 0.4
CCn1c(SCC(=O)NCC2CCCO2)nnc1-c1c[nH]c2ccccc12 (stereo unspecified) | 12 | -59 | 5 | 0.9 | -6 | 1.6
O=C(C/C=N/OCc1ccc(Cl)cc1Cl)c1ccccc1 | 10 | 18 | -3 | 0.9 | 4 | 0.8
CCOc1ccc2nc(NC(=O)c3ccc(OC)c(S(=O)(=O)N4CCOCC4)c3)sc2c1 | 11 | 25 | -8 | 0.9 | 6 | 0.7
CCOC(=O)c1c(NC(=O)c2ccc(Br)o2)sc(C)c1CC | 39 | 33 | · | 0.6 | · | 0.7
CCOc1ccc(NC2=NC(C(=O)NCc3ccccc3)CC(=O)N2)cc1 (stereo unspecified) | 62* | 25 | · | 0.4 | · | 0.7
CN(C)S(=O)(=O)n1ccnc1 | -6 | -4 | 4 | 1.1 | -3 | 1
CC1Cc2ccccc2N1C(=O)Cn1c(=O)oc2cc(S(=O)(=O)N3CCCCC3)ccc21 (stereo unspecified) | 52* | 65* | -17 | 0.5 | 16 | 0.4
Cc1ccc(NC(=S)NCc2ccccn2)cc1 | 32 | 69* | 2 | 0.7 | -4 | 0.3
Cc1cc(C)cc(OC(=O)CCN2C(=O)c3ccccc3C2=O)c1 | · | · | 2 | · | 2 | ·
CCCNC(=O)CSc1nc(-c2cccs2)cc(C(F)(F)F)n1 | 68* | 77* | -14 | 0.3 | 16 | 0.2
CCn1cnc2c1c(=O)n(CC(=O)Nc1cc(C)on1)c(=O)n2Cc1ccccc1 | 31 | 34 | 2 | 0.7 | -2 | 0.7
CSc1ccc(S(=O)(=O)Nc2ccc(N3CCOCC3)c(Cl)c2)cc1 | 100* | 98* | 11 | 0 | -7 | 0
CCCCCC(=O)Nc1ccc(N2CCN(CC)CC2)c(Cl)c1 | 13 | 67* | · | 0.9 | · | 0.3
COc1ccc2ccccc2c1C1CC(=O)N2CN(C)CSC2=C1C#N (stereo unspecified) | 9 | 46 | -5 | 0.9 | 6 | 0.5
COc1ccc2cnn(-c3ccccc3)c(=O)c2c1OC | 5 | 14 | 8 | 1 | -6 | 0.9
